The full ranking holds about 8,300 sequences; the median of “log2 fold change of degron read counts, EGFP-low vs EGFP+ sorted cells (limma voom), compound-induced degradation” is about -1.1, and the highest 2% start at about 3.2. Many of the other results were omitted from the sample, so the highest values are more common in it than they were.
Molecular target: T1, CRBN, Q96SW2
T1 chain: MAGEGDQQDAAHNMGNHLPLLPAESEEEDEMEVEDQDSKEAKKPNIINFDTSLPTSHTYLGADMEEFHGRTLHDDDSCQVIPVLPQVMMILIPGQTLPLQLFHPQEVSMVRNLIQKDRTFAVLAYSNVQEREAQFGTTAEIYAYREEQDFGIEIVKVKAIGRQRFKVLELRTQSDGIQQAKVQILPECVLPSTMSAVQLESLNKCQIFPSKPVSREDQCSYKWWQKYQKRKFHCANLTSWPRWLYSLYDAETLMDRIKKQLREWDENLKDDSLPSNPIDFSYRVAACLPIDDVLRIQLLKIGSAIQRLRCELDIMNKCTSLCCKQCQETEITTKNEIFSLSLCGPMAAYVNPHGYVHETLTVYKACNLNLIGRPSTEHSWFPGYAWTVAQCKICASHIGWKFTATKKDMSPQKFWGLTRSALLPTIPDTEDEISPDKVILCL
Experiment: log2 fold change of degron read counts, EGFP-low vs EGFP+ sorted cells (limma voom), compound-induced degradation; higher = more compound-induced degradation of the degron-EGFP fusion; degrons are variants of IKZF1/3 zinc finger 2; compound dose not given here
Conditions: Jurkat, 18 h

[1] = compound: compound 19 (5-tert-butyl-thalidomide)
[2] = compound: compound 22 (5-morpholino-thalidomide)
[3] = compound: compound 33 (diphenyl IMiD analogue)
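Also: pooled lentiviral library of zinc finger degron-EGFP fusions in mCherry-positive Jurkat cells, FACS-sorted after compound exposure, with degron abundance counted by next-generation sequencing.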

FECPICGRRFTQKGNLLRHIKL [46F_47E_49P_50I_52G_53R_54R_55F_67L_, Q9UKT9]
log2 fold change of degron read counts [1]: -0.662 | log2 fold change of degron read counts [2]: -1.27 | log2 fold change of degron read counts [3]: 0.491 | log2 fold change of degron read counts (compound: thalidomide): 2.58

FRCPQCGADFTQKGNLLRHIKL [46F_47R_49P_50Q_52G_53A_54D_55F_67L_, Q9UKT9]
log2 fold change of degron read counts [1]: -3.08 | log2 fold change of degron read counts [2]: -3.48 | log2 fold change of degron read counts [3]: -0.625 | log2 fold change of degron read counts (compound: thalidomide): -1.35

LCCNQCGFCCTQKGNLLRHIKL [46L_47C_49N_50Q_52G_53F_54C_55C_67L_, Q9UKT9]
log2 fold change of degron read counts [1]: -1.92 | log2 fold change of degron read counts [2]: -2.67 | log2 fold change of degron read counts [3]: -1.9 | log2 fold change of degron read counts (compound: thalidomide): -2

FDCDICGAFFTQKGNLLRHIKL [46F_47D_49D_50I_52G_53A_54F_55F_67L_, Q9UKT9]
log2 fold change of degron read counts [1]: -1.35 | log2 fold change of degron read counts [2]: -2.45 | log2 fold change of degron read counts [3]: -1.91 | log2 fold change of degron read counts (compound: thalidomide): -1.7

LMCEICGFKCTQKGNLLRHIKL [46L_47M_49E_50I_52G_53F_54K_55C_67L_, Q9UKT9]
log2 fold change of degron read counts [1]: 0.00993 | log2 fold change of degron read counts [2]: -0.209 | log2 fold change of degron read counts [3]: 0.918 | log2 fold change of degron read counts (compound: thalidomide): 1.45

FHCNQCGHMFTQKGNLLRHIKL [46F_47H_49N_50Q_52G_53H_54M_55F_67L_, Q9UKT9]
log2 fold change of degron read counts [1]: -2.28 | log2 fold change of degron read counts [2]: -2.39 | log2 fold change of degron read counts [3]: -2.58 | log2 fold change of degron read counts (compound: thalidomide): -2.2

FCCDICGATFTQKGNLLRHIKL [46F_47C_49D_50I_52G_53A_54T_55F_67L_, Q9UKT9]
log2 fold change of degron read counts [1]: 0.685 | log2 fold change of degron read counts [2]: 1.05 | log2 fold change of degron read counts [3]: 1.24 | log2 fold change of degron read counts (compound: thalidomide): 0.177

FQCDICGATFTQKGNLLRHIKL [46F_47Q_49D_50I_52G_53A_54T_55F_67L_, Q9UKT9]
log2 fold change of degron read counts [1]: -0.685 | log2 fold change of degron read counts [2]: 1.86 | log2 fold change of degron read counts [3]: 0.81 | log2 fold change of degron read counts (compound: thalidomide): 3.25

FLCPICGATFTQKGNLLRHIKL [46F_47L_49P_50I_52G_53A_54T_55F_67L_, Q9UKT9]
log2 fold change of degron read counts [1]: -1.02 | log2 fold change of degron read counts [2]: -0.515 | log2 fold change of degron read counts [3]: 1.48 | log2 fold change of degron read counts (compound: thalidomide): 1.68

FYCNICGATFTQKGNLLRHIKL [46F_47Y_49N_50I_52G_53A_54T_55F_67L_, Q9UKT9]
log2 fold change of degron read counts [1]: 0.426 | log2 fold change of degron read counts [2]: 2.67 | log2 fold change of degron read counts [3]: 0.933 | log2 fold change of degron read counts (compound: thalidomide): -0.961

FQCNICGATFTQKGNLLRHIKL [46F_47Q_49N_50I_52G_53A_54T_55F_67L_, Q9UKT9]
log2 fold change of degron read counts [1]: -0.501 | log2 fold change of degron read counts [2]: 1.47 | log2 fold change of degron read counts [3]: 1.42 | log2 fold change of degron read counts (compound: thalidomide): 3.87

FDCPICGATFTQKGNLLRHIKL [46F_47D_49P_50I_52G_53A_54T_55F_67L_, Q9UKT9]
log2 fold change of degron read counts [1]: 1.59 | log2 fold change of degron read counts [2]: 0.119 | log2 fold change of degron read counts [3]: 1.11 | log2 fold change of degron read counts (compound: thalidomide): 1.68

FECPICGATFTQKGNLLRHIKL [46F_47E_49P_50I_52G_53A_54T_55F_67L_, Q9UKT9]
log2 fold change of degron read counts [1]: 0.0819 | log2 fold change of degron read counts [2]: -0.536 | log2 fold change of degron read counts [3]: 1.91 | log2 fold change of degron read counts (compound: thalidomide): 2.9

FTCPICGATFTQKGNLLRHIKL [46F_47T_49P_50I_52G_53A_54T_55F_67L_, Q9UKT9]
log2 fold change of degron read counts [1]: 0.225 | log2 fold change of degron read counts [2]: 2.5 | log2 fold change of degron read counts [3]: 2.28 | log2 fold change of degron read counts (compound: thalidomide): 2.88

FGCNICGATFTQKGNLLRHIKL [46F_47G_49N_50I_52G_53A_54T_55F_67L_, Q9UKT9]
log2 fold change of degron read counts [1]: 0.0778 | log2 fold change of degron read counts [2]: 1.89 | log2 fold change of degron read counts [3]: 1.52 | log2 fold change of degron read counts (compound: thalidomide): 0.109

FLCDICGATFTQKGNLLRHIKL [46F_47L_49D_50I_52G_53A_54T_55F_67L_, Q9UKT9]
log2 fold change of degron read counts [1]: -1.67 | log2 fold change of degron read counts [2]: -1.74 | log2 fold change of degron read counts [3]: -0.434 | log2 fold change of degron read counts (compound: thalidomide): -0.565

FWCPICGATFTQKGNLLRHIKL [46F_47W_49P_50I_52G_53A_54T_55F_67L_, Q9UKT9]
log2 fold change of degron read counts [1]: 2.22 | log2 fold change of degron read counts [2]: 3.57 | log2 fold change of degron read counts [3]: 1.64 | log2 fold change of degron read counts (compound: thalidomide): 0.523

FYCPICGATFTQKGNLLRHIKL [46F_47Y_49P_50I_52G_53A_54T_55F_67L_, Q9UKT9]
log2 fold change of degron read counts [1]: 3.2 | log2 fold change of degron read counts [2]: 3.57 | log2 fold change of degron read counts [3]: 2.42 | log2 fold change of degron read counts (compound: thalidomide): 1.16

FICPQCGADFTQKGNLLRHIKL [46F_47I_49P_50Q_52G_53A_54D_55F_67L_, Q9UKT9]
log2 fold change of degron read counts [1]: -3.68 | log2 fold change of degron read counts [2]: -2.36 | log2 fold change of degron read counts [3]: -1.84 | log2 fold change of degron read counts (compound: thalidomide): -2.04

FFCPICGHLFTQKGNLLRHIKL [46F_47F_49P_50I_52G_53H_54L_55F_67L_, Q9UKT9]
log2 fold change of degron read counts [1]: -0.994 | log2 fold change of degron read counts [2]: -0.746 | log2 fold change of degron read counts [3]: -0.828 | log2 fold change of degron read counts (compound: thalidomide): -1.02

LLCEICGFFCTQKGNLLRHIKL [46L_47L_49E_50I_52G_53F_54F_55C_67L_, Q9UKT9]
log2 fold change of degron read counts [1]: -0.357 | log2 fold change of degron read counts [2]: -0.957 | log2 fold change of degron read counts [3]: -0.00991 | log2 fold change of degron read counts (compound: thalidomide): 0.351

FMCDICGAMFTQKGNLLRHIKL [46F_47M_49D_50I_52G_53A_54M_55F_67L_, Q9UKT9]
log2 fold change of degron read counts [1]: -1.51 | log2 fold change of degron read counts [2]: -1.89 | log2 fold change of degron read counts [3]: 0.647 | log2 fold change of degron read counts (compound: thalidomide): -1.45

FGCPICGRQFTQKGNLLRHIKL [46F_47G_49P_50I_52G_53R_54Q_55F_67L_, Q9UKT9]
log2 fold change of degron read counts [1]: 2.87 | log2 fold change of degron read counts [2]: 0.813 | log2 fold change of degron read counts [3]: 0.341 | log2 fold change of degron read counts (compound: thalidomide): -0.4

LECPICGFVCTQKGNLLRHIKL [46L_47E_49P_50I_52G_53F_54V_55C_67L_, Q9UKT9]
log2 fold change of degron read counts [1]: -0.508 | log2 fold change of degron read counts [2]: -0.452 | log2 fold change of degron read counts [3]: 1.81 | log2 fold change of degron read counts (compound: thalidomide): 2.84

FRCPVCGAYFTQKGNLLRHIKL [46F_47R_49P_50V_52G_53A_54Y_55F_67L_, Q9UKT9]
log2 fold change of degron read counts [1]: -0.775 | log2 fold change of degron read counts [2]: 0.429 | log2 fold change of degron read counts [3]: 1.02 | log2 fold change of degron read counts (compound: thalidomide): 1.64

LHCEICGFQCTQKGNLLRHIKL [46L_47H_49E_50I_52G_53F_54Q_55C_67L_, Q9UKT9]
log2 fold change of degron read counts [1]: 2.39 | log2 fold change of degron read counts [2]: 2.27 | log2 fold change of degron read counts [3]: 1.7 | log2 fold change of degron read counts (compound: thalidomide): 1.64

LCCNQCGFNCTQKGNLLRHIKL [46L_47C_49N_50Q_52G_53F_54N_55C_67L_, Q9UKT9]
log2 fold change of degron read counts [1]: -2 | log2 fold change of degron read counts [2]: -2.61 | log2 fold change of degron read counts [3]: -2.13 | log2 fold change of degron read counts (compound: thalidomide): -1.77

FTCDVCGARFTQKGNLLRHIKL [46F_47T_49D_50V_52G_53A_54R_55F_67L_, Q9UKT9]
log2 fold change of degron read counts [1]: 0.31 | log2 fold change of degron read counts [2]: 1.8 | log2 fold change of degron read counts [3]: 0.304 | log2 fold change of degron read counts (compound: thalidomide): 1.36
